The values that follow come from ChEMBL document CHEMBL1961873, “Compounds: GSK PKIS; Assays: Nanosyn kinase panel” (2012).

Test [1] addresses Protein kinase C gamma type (Homo sapiens) (UniProt P05129). The settings on record: at 1 µM.
Test [2] concerns the target T1, Protein kinase C iota type (Homo sapiens) (UniProt P41743).
T1 sequence (whole entry): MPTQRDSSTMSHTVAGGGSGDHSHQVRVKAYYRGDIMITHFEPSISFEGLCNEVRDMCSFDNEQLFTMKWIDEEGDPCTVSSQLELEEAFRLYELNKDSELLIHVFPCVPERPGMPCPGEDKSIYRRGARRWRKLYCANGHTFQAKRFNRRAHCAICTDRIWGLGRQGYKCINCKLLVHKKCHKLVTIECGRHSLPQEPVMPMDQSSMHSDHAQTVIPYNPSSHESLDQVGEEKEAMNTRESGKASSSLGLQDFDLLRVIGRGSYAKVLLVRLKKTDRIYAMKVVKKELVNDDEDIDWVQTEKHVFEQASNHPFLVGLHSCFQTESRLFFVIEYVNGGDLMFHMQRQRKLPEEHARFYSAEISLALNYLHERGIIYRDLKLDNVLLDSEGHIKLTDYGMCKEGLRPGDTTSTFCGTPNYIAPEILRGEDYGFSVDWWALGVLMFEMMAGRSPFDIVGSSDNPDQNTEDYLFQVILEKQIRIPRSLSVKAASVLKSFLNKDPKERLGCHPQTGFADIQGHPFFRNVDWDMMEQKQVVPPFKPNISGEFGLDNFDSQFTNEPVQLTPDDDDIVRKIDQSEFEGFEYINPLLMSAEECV
The settings on record: at 0.1 µM.

For test [3], the target named is T1, Protein kinase C iota type (Homo sapiens). The settings on record: at 1 µM.
Test [4] deals with Protein kinase C theta type (Homo sapiens) (UniProt Q04759). The settings on record: at 0.1 µM.
Sequence of Protein kinase C theta type (Homo sapiens) (Q04759 whole entry, looked up): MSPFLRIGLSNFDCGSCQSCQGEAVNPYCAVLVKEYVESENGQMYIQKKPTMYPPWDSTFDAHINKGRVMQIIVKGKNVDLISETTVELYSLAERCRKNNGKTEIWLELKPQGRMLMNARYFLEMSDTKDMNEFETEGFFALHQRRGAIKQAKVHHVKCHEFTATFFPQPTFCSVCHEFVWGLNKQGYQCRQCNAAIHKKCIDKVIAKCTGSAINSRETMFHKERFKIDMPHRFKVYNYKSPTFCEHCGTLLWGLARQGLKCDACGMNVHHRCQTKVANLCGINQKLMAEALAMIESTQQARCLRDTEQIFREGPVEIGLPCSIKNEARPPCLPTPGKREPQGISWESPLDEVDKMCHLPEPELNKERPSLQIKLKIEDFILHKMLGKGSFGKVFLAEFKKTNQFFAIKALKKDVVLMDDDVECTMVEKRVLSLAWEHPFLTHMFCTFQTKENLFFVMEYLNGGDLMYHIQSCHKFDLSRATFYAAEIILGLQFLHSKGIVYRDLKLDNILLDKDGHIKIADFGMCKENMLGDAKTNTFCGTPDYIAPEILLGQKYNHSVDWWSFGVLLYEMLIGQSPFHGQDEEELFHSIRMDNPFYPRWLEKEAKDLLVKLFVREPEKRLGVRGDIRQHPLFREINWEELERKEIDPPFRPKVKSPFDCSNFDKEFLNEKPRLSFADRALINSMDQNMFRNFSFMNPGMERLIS
Test [5] shares this target. The settings on record: at 1 µM.
Test [6] addresses Protein kinase C beta type (Homo sapiens) (UniProt P05771). The settings on record: at 0.1 µM.
Test [7] shares this target. The settings on record: at 1 µM.
In test [8] the target is T2, Serine/threonine-protein kinase D1 (Homo sapiens) (UniProt Q15139).
T2 sequence (whole entry): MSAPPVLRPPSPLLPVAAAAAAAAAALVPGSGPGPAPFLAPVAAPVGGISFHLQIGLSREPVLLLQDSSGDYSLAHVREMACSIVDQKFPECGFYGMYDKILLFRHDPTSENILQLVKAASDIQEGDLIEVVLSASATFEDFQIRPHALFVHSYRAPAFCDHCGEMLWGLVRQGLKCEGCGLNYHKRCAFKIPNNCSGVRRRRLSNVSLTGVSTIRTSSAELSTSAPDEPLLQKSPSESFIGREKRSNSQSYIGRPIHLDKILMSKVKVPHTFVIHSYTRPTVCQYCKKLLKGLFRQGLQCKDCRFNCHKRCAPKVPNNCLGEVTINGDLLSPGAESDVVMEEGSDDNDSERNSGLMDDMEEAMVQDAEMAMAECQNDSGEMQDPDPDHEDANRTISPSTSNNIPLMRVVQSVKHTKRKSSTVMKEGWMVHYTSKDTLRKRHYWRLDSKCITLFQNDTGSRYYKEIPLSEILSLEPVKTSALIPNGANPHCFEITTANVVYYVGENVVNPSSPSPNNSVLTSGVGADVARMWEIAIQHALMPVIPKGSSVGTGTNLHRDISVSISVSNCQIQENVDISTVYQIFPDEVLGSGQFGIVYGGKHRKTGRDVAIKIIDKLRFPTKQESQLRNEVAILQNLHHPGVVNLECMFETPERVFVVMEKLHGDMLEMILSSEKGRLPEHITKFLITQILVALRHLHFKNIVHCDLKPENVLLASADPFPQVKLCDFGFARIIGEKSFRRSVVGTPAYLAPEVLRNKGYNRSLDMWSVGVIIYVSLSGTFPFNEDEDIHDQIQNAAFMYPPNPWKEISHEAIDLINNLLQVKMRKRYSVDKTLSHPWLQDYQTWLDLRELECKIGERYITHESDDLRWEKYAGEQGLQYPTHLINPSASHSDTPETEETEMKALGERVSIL
The settings on record: at 0.1 µM.

Test [9] addresses T2, Serine/threonine-protein kinase D1 (Homo sapiens). The settings on record: at 1 µM.
The target in test [10] is T3, Serine/threonine-protein kinase D2 (Homo sapiens) (UniProt Q9BZL6).
T3 sequence (whole entry): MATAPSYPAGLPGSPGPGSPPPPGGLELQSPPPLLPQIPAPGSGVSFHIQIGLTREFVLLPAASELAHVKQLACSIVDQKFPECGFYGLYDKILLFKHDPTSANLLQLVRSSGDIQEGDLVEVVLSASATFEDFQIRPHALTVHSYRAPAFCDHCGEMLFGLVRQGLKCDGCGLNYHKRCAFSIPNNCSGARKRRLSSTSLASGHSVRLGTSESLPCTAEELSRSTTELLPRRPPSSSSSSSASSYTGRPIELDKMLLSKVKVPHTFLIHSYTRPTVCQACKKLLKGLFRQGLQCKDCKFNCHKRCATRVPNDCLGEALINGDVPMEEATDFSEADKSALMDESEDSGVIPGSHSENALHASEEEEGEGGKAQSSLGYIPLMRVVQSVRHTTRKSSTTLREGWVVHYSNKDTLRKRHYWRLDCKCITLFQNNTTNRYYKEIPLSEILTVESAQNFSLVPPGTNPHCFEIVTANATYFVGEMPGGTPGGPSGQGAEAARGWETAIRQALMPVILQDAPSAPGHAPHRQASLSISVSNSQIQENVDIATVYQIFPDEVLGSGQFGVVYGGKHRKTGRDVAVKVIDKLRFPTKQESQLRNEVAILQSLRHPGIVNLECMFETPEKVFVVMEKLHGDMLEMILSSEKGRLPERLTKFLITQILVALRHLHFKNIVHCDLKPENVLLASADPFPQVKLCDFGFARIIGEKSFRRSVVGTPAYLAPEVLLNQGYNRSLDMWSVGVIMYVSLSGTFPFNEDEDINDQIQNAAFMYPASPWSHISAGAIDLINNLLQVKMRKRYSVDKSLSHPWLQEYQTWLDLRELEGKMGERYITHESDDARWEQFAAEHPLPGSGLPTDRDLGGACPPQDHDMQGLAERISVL
The settings on record: at 0.1 µM.

Test [11] concerns the target T3, Serine/threonine-protein kinase D2 (Homo sapiens). The settings on record: at 1 µM.
Test [12] has as its target T4, Serine/threonine-protein kinase D3 (Homo sapiens) (UniProt O94806).
T4 sequence (whole entry): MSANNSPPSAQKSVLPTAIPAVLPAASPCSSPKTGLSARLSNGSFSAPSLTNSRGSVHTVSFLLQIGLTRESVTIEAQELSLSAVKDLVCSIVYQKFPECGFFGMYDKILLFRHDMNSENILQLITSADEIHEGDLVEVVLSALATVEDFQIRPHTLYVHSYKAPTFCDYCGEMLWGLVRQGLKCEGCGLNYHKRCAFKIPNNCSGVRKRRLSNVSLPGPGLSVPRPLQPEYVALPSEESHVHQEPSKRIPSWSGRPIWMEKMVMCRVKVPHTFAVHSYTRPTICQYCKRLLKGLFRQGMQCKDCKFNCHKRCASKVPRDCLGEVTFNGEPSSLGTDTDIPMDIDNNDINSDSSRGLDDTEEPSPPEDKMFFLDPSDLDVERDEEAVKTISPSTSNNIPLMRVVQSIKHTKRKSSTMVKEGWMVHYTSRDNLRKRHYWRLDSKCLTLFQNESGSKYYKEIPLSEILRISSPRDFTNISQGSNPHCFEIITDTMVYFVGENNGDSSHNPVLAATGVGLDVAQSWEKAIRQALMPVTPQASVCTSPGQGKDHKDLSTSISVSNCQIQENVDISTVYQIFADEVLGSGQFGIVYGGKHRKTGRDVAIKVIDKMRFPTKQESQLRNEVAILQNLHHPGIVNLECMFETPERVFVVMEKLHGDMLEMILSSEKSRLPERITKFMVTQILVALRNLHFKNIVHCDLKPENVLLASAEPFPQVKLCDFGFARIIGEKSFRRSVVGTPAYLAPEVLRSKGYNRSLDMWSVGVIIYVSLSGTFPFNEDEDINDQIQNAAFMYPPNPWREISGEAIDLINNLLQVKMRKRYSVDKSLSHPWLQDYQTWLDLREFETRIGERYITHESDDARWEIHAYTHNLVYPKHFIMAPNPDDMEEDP
The settings on record: at 0.1 µM.

For test [13], the target named is T4, Serine/threonine-protein kinase D3 (Homo sapiens). The settings on record: at 1 µM.
Test [14] has as its target T5, cGMP-dependent protein kinase 1 (Homo sapiens) (UniProt Q13976).
T5 sequence (whole entry): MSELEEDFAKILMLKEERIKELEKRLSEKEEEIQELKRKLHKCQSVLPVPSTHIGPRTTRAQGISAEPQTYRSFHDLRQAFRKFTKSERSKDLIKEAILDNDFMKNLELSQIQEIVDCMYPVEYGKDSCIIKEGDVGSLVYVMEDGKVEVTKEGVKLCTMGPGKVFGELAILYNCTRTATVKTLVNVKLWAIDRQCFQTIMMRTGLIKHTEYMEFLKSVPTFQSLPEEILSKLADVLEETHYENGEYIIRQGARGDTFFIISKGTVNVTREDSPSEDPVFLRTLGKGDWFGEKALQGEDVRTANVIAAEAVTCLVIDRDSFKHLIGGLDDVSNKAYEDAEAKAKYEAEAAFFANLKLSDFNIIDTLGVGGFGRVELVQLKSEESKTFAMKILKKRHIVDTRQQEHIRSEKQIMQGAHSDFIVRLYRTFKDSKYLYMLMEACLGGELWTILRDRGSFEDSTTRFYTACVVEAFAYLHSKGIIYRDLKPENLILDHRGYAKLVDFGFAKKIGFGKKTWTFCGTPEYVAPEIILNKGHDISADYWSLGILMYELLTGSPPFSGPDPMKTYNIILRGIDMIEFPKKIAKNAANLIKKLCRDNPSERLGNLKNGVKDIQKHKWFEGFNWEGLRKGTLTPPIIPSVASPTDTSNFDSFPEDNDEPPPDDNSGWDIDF
The settings on record: at 0.1 µM.

Test [15] addresses T5, cGMP-dependent protein kinase 1 (Homo sapiens). The settings on record: at 1 µM.
Test [16] concerns the target T6, cGMP-dependent protein kinase 2 (Homo sapiens) (UniProt Q13237).
T6 sequence (whole entry): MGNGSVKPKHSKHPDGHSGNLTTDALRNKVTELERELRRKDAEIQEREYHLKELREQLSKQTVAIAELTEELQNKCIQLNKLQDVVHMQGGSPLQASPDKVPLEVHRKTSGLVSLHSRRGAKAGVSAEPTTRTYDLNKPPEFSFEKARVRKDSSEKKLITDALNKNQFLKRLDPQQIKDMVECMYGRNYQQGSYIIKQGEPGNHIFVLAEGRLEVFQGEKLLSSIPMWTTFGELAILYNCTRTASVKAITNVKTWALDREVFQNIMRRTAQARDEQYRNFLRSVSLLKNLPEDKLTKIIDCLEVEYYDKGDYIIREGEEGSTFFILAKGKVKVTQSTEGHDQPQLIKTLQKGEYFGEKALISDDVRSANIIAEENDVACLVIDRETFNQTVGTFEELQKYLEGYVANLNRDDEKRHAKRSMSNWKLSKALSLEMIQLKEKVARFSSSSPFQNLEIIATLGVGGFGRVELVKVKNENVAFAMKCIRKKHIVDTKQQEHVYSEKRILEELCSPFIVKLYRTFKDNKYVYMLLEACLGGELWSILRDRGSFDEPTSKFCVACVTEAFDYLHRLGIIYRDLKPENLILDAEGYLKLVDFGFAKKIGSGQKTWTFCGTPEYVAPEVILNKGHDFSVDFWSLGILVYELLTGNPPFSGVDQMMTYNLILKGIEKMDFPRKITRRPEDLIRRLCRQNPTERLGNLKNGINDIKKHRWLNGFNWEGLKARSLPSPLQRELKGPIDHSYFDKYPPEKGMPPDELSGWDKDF
The settings on record: at 0.1 µM.

In test [17] the target is T6, cGMP-dependent protein kinase 2 (Homo sapiens). The settings on record: at 1 µM.
Test [18] deals with T7, cAMP-dependent protein kinase catalytic subunit PRKX (Homo sapiens) (UniProt P51817).
T7 sequence (whole entry): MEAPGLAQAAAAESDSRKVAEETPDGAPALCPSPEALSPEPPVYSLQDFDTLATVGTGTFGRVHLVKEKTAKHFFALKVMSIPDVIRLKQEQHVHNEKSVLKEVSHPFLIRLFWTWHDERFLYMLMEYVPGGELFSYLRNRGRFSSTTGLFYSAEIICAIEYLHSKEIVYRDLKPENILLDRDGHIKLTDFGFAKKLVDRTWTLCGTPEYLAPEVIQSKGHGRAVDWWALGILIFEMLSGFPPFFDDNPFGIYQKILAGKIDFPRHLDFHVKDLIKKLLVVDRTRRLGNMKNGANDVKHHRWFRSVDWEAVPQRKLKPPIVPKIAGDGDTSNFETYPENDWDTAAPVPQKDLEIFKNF
The settings on record: at 0.1 µM.

Test [19] has as its target T7, cAMP-dependent protein kinase catalytic subunit PRKX (Homo sapiens). The settings on record: at 1 µM.
Test [20] addresses Rho-associated protein kinase 1 (Homo sapiens) (UniProt Q13464). The settings on record: at 0.1 µM.

Sequence of Protein kinase C beta type (Homo sapiens) (P05771 2-671 limits assumed): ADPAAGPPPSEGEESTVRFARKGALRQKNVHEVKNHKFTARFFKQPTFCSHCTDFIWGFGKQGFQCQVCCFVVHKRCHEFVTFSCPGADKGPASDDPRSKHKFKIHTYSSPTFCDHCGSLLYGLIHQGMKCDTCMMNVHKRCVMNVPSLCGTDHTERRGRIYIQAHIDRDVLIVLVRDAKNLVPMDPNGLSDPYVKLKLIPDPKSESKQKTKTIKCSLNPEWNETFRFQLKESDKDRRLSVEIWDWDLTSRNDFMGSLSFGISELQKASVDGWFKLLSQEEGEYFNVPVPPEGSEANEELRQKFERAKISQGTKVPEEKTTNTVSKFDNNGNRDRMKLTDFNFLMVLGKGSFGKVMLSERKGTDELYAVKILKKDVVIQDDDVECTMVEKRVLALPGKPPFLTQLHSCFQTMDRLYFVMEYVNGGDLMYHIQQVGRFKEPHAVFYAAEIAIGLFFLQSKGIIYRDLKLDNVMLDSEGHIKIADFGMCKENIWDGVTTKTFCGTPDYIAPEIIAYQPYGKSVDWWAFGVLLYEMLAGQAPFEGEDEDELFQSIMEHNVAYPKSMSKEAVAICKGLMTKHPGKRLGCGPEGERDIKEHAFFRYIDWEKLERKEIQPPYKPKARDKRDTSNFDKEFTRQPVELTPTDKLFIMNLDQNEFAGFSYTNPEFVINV
Sequence of Rho-associated protein kinase 1 (Homo sapiens) (Q13464 2-1354 limits assumed): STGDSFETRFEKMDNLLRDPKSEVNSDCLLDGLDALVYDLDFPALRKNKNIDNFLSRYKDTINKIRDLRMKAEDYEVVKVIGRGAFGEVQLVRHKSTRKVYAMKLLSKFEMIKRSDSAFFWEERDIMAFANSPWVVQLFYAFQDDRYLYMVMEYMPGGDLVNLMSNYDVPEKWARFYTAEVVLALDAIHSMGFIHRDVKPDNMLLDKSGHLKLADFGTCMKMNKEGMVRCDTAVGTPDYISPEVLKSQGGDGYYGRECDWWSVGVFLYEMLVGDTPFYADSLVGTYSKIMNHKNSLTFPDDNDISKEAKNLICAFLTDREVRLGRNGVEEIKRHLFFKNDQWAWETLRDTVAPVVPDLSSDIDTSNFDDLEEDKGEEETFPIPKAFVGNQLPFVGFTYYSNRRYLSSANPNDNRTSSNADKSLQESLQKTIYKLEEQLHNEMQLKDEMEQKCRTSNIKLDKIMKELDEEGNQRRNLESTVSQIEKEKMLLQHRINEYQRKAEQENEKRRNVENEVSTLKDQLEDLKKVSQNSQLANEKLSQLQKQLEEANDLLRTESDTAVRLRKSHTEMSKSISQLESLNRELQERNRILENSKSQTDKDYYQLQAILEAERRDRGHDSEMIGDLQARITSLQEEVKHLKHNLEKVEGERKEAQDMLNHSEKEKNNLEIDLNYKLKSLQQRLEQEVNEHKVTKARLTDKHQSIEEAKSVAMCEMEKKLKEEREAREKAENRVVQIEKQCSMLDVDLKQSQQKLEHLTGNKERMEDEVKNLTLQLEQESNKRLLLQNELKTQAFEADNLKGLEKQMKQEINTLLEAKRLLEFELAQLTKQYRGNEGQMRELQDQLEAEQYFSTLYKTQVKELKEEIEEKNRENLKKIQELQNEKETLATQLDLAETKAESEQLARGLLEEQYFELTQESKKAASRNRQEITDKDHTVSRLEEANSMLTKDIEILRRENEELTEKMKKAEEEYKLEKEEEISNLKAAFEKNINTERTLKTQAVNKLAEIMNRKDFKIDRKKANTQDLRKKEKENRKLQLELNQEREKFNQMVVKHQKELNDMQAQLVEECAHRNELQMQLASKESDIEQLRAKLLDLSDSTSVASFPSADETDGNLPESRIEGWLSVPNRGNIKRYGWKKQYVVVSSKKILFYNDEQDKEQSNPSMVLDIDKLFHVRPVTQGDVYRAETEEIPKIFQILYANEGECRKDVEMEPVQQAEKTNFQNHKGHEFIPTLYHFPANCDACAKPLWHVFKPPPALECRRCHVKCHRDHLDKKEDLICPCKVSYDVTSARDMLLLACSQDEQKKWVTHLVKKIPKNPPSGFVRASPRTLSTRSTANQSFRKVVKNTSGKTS

Usually inhibition stands for the relative decrease from the control value, in per cent. Turning to `C[C@@H](Oc1cc(-n2cnc3ccc(OC4CCN(C)CC4)cc32)sc1C(N)=O)c1ccccc1Cl`, the inhibition is 4.97% in [1]; 1.12% in [2]; 2.89% in test [3]; 3.08% in [4]; 9.67% in test [5]; 1.56% in [6]. Besides, the inhibition in [7] was determined as 8.48%; in test [8], 0.52%; in [9] it was 3.79%; in test [10] it was 0.7%; in test [11], 1.06%; in test [12] it was 0.8%. Further, the inhibition came to 3.55% in test [13]; 3.98% in test [14]; 4.08% in test [15]; 1.43% in [16]; 4.43% in test [17]; 2.2% in test [18]. Further, the inhibition in [19] is -1.84%; in test [20], 1.76%.

For `COc1ccc(-c2ccc3c(NC(=O)C4CC4)n[nH]c3n2)cc1`, the inhibition was 2.95% in test [1]; 0.3% in test [2]; -0.23% in [3]; 1.39% in test [4]; 2.97% in test [5]; 0.8% in test [6]. The inhibition in [7] came out at 0.48%; in test [8] it was 2.32%; in test [9] it was 1.39%; in test [10] it was 1.92%; in [11], 1.69%; in [12] it was 1.45%. Moreover, the inhibition in test [13] is 1.7%; in test [14], 1.26%; in test [15] it was 1.97%; in test [16] it was 0.63%; in [17], 0.65%; in test [18], 1.66%. Moreover, the values for the inhibition in test [19] and in [20] were 3.81% and 0.53%, respectively.
